An excerpt weighted towards active compounds, which were near 12% of everything screened.
Pf growth 96h – inhibits malaria parasite growth, 96 h; P. falciparum luciferase reporter growth, 96 h; Potency, µM (series often up to 28.7 µM), for the others: top-dose activity change, negative = inhibition, usual class: inhibitors; 320,000 compounds, 6.9% hits; AID 504834; also: % is scaled to controls: 0 for no effect and ±100 for the full control effect
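Parasite growth measured via integrated firefly luciferase reporter in P. falciparum. Infected erythrocytes at 2% hematocrit, 0.05% parasitemia final were treated 96 hours at 37 C under 5% CO2, and luminescence was read.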
Pf growth 48h – P. falciparum growth inhibition at 48 hours (one generation). Potency, µM (doses to about 28.7 µM), inactives show top-dose activity change, negative = inhibition, hits mostly inhibitors. P. falciparum luciferase growth in erythrocytes, 48 h. 310,000 compounds, 5.9% hits; also: % is scaled to controls: 0 for no effect and ±100 for the full control effect
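Firefly luciferase activity from engineered P. falciparum reports growth; inhibitors lower the luminescent signal. Cultures contained 2% hematocrit erythrocytes at 0.1% final parasitemia.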
SARS PLpro yeast – blocks SARS-CoV papain-like protease in a yeast assay; S. cerevisiae expressing SARS-CoV PLpro, growth rescue; 330,000 compounds, 0.19% hits; Potency, µM (doses to about 32.9 µM), inactives show at the highest dose activity, positive = growth rescue, actives largely listed as activators; calls by dose curve; also: 0% is about no effect; nearly all actives have a fitted effect of over 55% in size
Sm TGR inh – blocks Schistosoma mansoni thioredoxin glutathione reductase; Q962Y6; purified TGR, DTNB reduction, TNB absorbance 405 nm; Potency, µM (highest dose often 114 µM), without a hit: at the top dose activity change, negative = inhibition, usual class: inhibitors; 360,000 compounds, 3% hits; AID 485364; also: % is scaled to controls: 0 for no effect and ±100 for the full control effect; nearly all actives have a fitted effect of over 60% in size
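First, TGR (20 nM dispensed) and NADPH were mixed with compound. Second, a 15 min room-temperature incubation followed. Third, further NADPH and then DTNB were added to start the reaction. Finally, TNB absorbance was monitored kinetically.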
Starred values were filed as active, the others as inactive; ? = inconclusive; . = no result shown; [ ] = another dose, or the depositor's remark. Unless noted, calls follow the shape of the dose curve; as a rule, active = well fitted curve in the direction sought with a large enough effect; inconclusive = small, poorly fitted or top-dose-only effect, or another doubt; inactive = no such curve, though single readings can be large; an effect the other way counts as inactive or inconclusive. Potency is read from the fitted curve at half-maximal effect.

SMILES	Pf growth 96h	Pf growth 48h	SARS PLpro yeast	Sm TGR inh
C[N+]1(C)C2CC[C@H]1CC(OC(=O)[C@@H](CO)c1ccccc1)C2 (stereo partly drawn)	-21.6%	-10.1%	.	.
C#CCNC(=O)C1=C[C@H](c2ccc(Br)cc2)C[C@H](OCc2ccc(CO)cc2)O1	-3.3%	-8.4%	-3.3%	?
CC(=O)Nc1oc(-c2cccc3ccccc23)nc1C#N	9.9%	-21.1%	-4.9%	-2.3%
CSc1cc(-c2ccc(Cl)cc2)c(C(=O)NC(C)C)s1	-4.4%	-4.3%	0.0%	-1.4%
COc1ccc2c(=O)c3c(=O)n(Cc4ccco4)c(-c4cc(OC)c(OC)c(OC)c4)nc3oc2c1	1.65µM*	1.85µM*	-31.6%	?
CCOC(=O)C1CCCN(C(=O)c2ccc3nc(-c4ccccc4)c(-c4ccccc4)nc3c2)C1 (stereo not drawn)	13.1µM*	?	1.0%	1.9%
COc1ccc2cc(CCOC3CCCCO3)ncc2c1 (stereo not drawn)	230.6%	130.0%	-0.2%	-29.5%
CCOC(=O)C1CCC(CN(Cc2cccc(Br)c2)S(=O)(=O)c2ccc(C)cc2)CC1 (stereo not drawn)	.	.	.	3.1%
Cc1ccc(C(=O)NC2CC3CCCC(C2)N3C(=S)NCc2ccco2)cc1 (stereo not drawn)	32.6%	10.4µM*	-2.4%	-25.3%
CCC(C(=O)Nc1cccc(C#N)c1)n1nc(-c2ccccc2)ccc1=O (stereo not drawn)	.	.	.	1.0%
CCC1CN(C(=O)N2CCC(C(=O)NCc3ccc(F)cc3)CC2)c2ccccc2O1 (stereo not drawn)	?	?	-1.8%	10.3%
CCN1CCN(C(=O)C2CCC(=O)N(CCCN3CCCC3=O)C2)CC1 (stereo not drawn)	161.0%	17.8%	-1.0%	-3.0%
CCOc1ccc(NS(=O)(=O)c2cccc(C(=O)N(C)Cc3ccco3)c2)cc1	-28.0%	?	-2.3%	-31.5%
O=C(O)Cc1sc(-c2ccccc2Cl)nc1-c1ccccc1	-6.1%	-17.5%	0.7%	-3.3%
CC1CCc2noc(NC(=O)c3ccccc3[N+](=O)[O-])c2C1 (stereo not drawn)	.	.	.	-5.9%
O=c1c2cnn(-c3ccc(F)cc3)c2ncn1Cc1ccccc1	8.28µM*	-8.4%	?	0.4%
O=C(c1ccc(Cl)nc1)N1CCN(S(=O)(=O)c2ccccc2)CC1	26.4%	54.6%	-2.3%	4.6%
CCOc1ccccc1CN1CCC(Oc2cccc(C(=O)NCCOC)c2)CC1	24.9%	?	-0.5%	6.9%
CCOC(=O)C1CCN(S(=O)(=O)c2c(Cl)ccc3nonc23)CC1	2.33µM*	-22.9%	-29.1%	0.891µM*
CC(C)c1ccc2[nH]c(O)c(N=NC(=S)NCCc3ccccc3)c2c1	9.28µM*	?	?	4.2%
COc1cccc(OC)c1C(=O)NC(=S)NCc1cccnc1	-31.1%	82.7%	-1.3%	-41.0%
N#Cc1ccc(CN2CCN(C(=O)C3CC(=O)N(c4ccccc4F)C3)CC2)cc1 (stereo not drawn)	.	.	0.1%	.
COc1ccc(C(CNC(=O)c2cc3ccccc3cc2O)N2CCOCC2)cc1 (stereo not drawn)	10.4µM*	9.28µM*	1.8%	17.1%
O=C(NC(N1CCOCC1)C(Cl)(Cl)Cl)c1ccc(Br)cc1 (stereo not drawn)	-14.9%	-5.4%	-2.5%	?
C#CCOCCOCCOCCNc1nc(N2CCN(C(=O)CCCCCCCCCCNC(=O)[C@@H](CCC(=O)O)n3cc(CCCCCN)nn3)CC2)nc(N2CCN(C(=O)CCCCCCCCCCNC(=O)[C@H]([C@@H](C)CC)n3cc(CCCCCN)nn3)CC2)n1	1.47µM*	2.08µM*	2.2%	-24.8%
SMILES	Pf growth 96h	Pf growth 48h	SARS PLpro yeast	Sm TGR inh
COc1cccc(N2CCN(C(=O)c3cc(C)oc3C)CC2)c1	3.4%	3.9%	-13.2%	-33.1%
Cc1ccc(C)c(NC(=O)C2CCCN(c3nc4ccccc4s3)C2)c1 (stereo not drawn)	.	.	.	-3.3%
CNC(=O)c1c(NC(=O)c2ccc(S(=O)(=O)N(C)c3ccccc3)cc2)sc2c1CCN(C(C)C)C2	?	0.586µM*	9.1%	3.4%
CCCC1(c2ccccc2)NC(=O)N(CC(=O)Nc2cc(S(=O)(=O)N3CCOCC3)ccc2Cl)C1=O (stereo not drawn)	13.1µM*	-24.3%	2.8%	-1.2%
O=C(c1ccco1)[C@@H]1[C@@H]2C(=O)N(c3ccc(Br)cc3)C(=O)[C@@H]2C2c3ccccc3C=CN21 (stereo partly drawn)	?	-10.0%	-1.3%	17.8µM*
COc1ccccc1NC(=O)C(=O)N/N=C(\C)CC(=O)Nc1ccccn1	39.2%	10.4%	-0.1%	.
COc1ccc(CSc2nc(C)cc(=O)[nH]2)cc1	4.65µM*	0.0%	5.7%	1.5%
O=C(NCCc1ccccc1)c1cc2ccccc2oc1=O	9.28µM*	3.5%	1.1%	6.6%
CCOc1cc(CNCCSc2nnnn2C)cc(Br)c1OCc1ccccc1F	8.28µM*	?	-0.7%	1.3%
COc1ccc(CNC(=O)c2nc(SC(C)C)ncc2Cl)cc1	.	.	.	-3.9%
CN(CC(=O)Nc1cccc(F)c1)C(=O)c1ccc(-c2cccc(C(F)(F)F)c2)o1	0.117µM*	0.329µM*	-3.9%	-14.0%
COc1ccc(C(=O)NC2CCCCCC2)cc1S(=O)(=O)N1CCCc2ccccc21	10.4µM*	.	0.0%	0.0%
COC(=O)N/N=C/c1cccc([N+](=O)[O-])c1	2.5%	61.7%	0.9%	18.8%
c1ccc(-c2nc3ccccn3c2NC2CCCC2)nc1	18.9%	10.4µM*	-6.1%	-6.2%[57.1 µM]
COc1ccccc1N1CCN(C2CC(=O)N(c3cccc(Br)c3)C2=O)CC1 (stereo not drawn)	6.0%	7.7%	-29.4%	44.7µM*
CC(C)(C)OC(=O)N1CCC(c2c(C(=O)N3CCN(C(=O)c4ccco4)CC3)cnn2-c2ccc(Cl)cc2)CC1	.	.	.	2.1%
Cc1ccc(N(CC(=O)N2CCN(c3ccccc3F)CC2)S(=O)(=O)c2c(C)noc2C)cc1	9.28µM*	?	.	-3.3%
C=Cn1cc[n+](CC(=O)c2cc(C(C)(C)C)c(O)c(C(C)(C)C)c2)c1	2.08µM*	6.57µM*	7.4%	-9.7%
COc1cccc(CNC(=O)c2ccc(NC(=O)CC3SC(N4CCCC4)=NC3=O)cc2)c1 (stereo not drawn)	?	?	-3.7%	-17.3%
CCOC(=O)[C@H]1[C@H]2COc3ccc(Br)cc3[C@@H]2N2C(=O)CN(Cc3ccc(C)cc3)C(=O)[C@@]12C	?	14.7µM*	-1.0%	-5.3%
CCOC(=O)c1c(C)nn(-c2ccc(NC(=O)c3cccs3)cc2)c1C	3.29µM*	14.7µM*	1.2%	6.0%
CCCCN(CCCNC(=O)c1cc(Nc2ccc(OC)c(OC)c2)nc2ccccc12)Cc1ccccc1	.	.	.	0.7%
CCN(CCCNC(=O)CN1N=C(c2ccccc2)CCC1=O)c1ccccc1	.	.	.	-11.5%
CCN(CC)Cc1cc(C(C)=O)ccc1OCC(C)C	5.2%	11.9%	4.8%	17.8µM*
COC(=O)[C@@]12CCCN1[C@H](c1ccc(-c3ccc(C(C)=O)cc3)c(OC)c1)[C@H]1C(=O)N(C)C(=O)[C@H]12	?	13.1µM*	-7.5%	-25.9%

High-throughput results from PubChem.
